# Reference: PubChem BioAssay (NCI)
# About 83,000 compounds went through this panel and 20% of them were active in at least one assay; those are over-represented in the sample as a whole.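 Compound tested at a single concentration for 48 hours in 96-well plates; a percent growth value below 10 was scored as active.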 Values without a mark were called inactive. The source made the active and inactive calls.
# Assays:
# Assay in all cases: NCI-60 one-dose screen, 48 h (100 = growth as untreated, 0 = no growth, -100 = all killed)
# Details in all cases: 10 µM unless noted
# NCI-H23 lung = tested on: NCI-H23 lung
# NCI-H226 lung = tested on: NCI-H226 lung
# HOP-62 NSCLC = tested on: HOP-62 NSCLC
# NCI-H460 lung = tested on: NCI-H460 lung
# HOP-92 NSCLC = tested on: HOP-92 NSCLC
# NCI-H522 lung = tested on: NCI-H522 lung
# A549/ATCC NSCLC = tested on: A549/ATCC NSCLC
# 786-0 renal = tested on: 786-0 renal
# COLO 205 colon = tested on: COLO 205 colon
# NCI-H322M lung = tested on: NCI-H322M lung
Compound,growth (NCI-H23 lung),growth (NCI-H226 lung),growth (HOP-62 NSCLC),growth (NCI-H460 lung),growth (HOP-92 NSCLC),growth (NCI-H522 lung),growth (A549/ATCC NSCLC),growth (786-0 renal),growth (COLO 205 colon),growth (NCI-H322M lung)
O=C1C2C(C(=O)[N]1[Hg][c]1ccccc1)C1(Cl)C(Cl)=C(Cl)C2(Cl)C1(Cl)Cl (centres undefined),-8.01% (active),82.9%,47.2%,-20.9% (active),-84.5% (active),-87.4% (active),78.7%,26%,-96.5% (active),–
O=P(Oc1ccc(Cl)cc1)(N1CC1)N1CC1,65.4%,87.8%,81.3%,39.3%,81.2%,66.8%,60.2%,84.5%,94.6%,–
O=C1C(=Cc2cn(Cc3ccccc3)c3ccccc23)C(=O)N(Cc2ccccc2)C(=O)N1Cc1ccccc1,87.8%,-49.4% (active),85.5%,36%,90.9%,87.6%,80.1%,93.3%,26.4%,–
COc1cc(C=Nc2cccc(Br)c2)ccc1N(CCCl)CCCl,72.7%,75.2%,89%,21.9%,74.8%,-81.5% (active),64.9%,94.4%,78.5%,–
COc1cc2c(cc1OCCCn1c(-c3ccccn3)nc3ccccc31)N=C[C@@H]1CCCN1C2=O,15%,-62% (active),18%,-22.7% (active),-59.6% (active),-5.46% (active),–,-33.7% (active),9.33% (active),–
C=CCCCCCCCCC(=O)[O-].C=CCCCCCCCCC(=O)[O-].[Zn+2],96.9%,115%,119%,106%,72.5%,119%,101%,97.2%,127%,–
CCCCCCCCCCCCNC(c1ccccc1)C(O)c1ccccc1 (centres undefined),78.7%,103%,90.3%,93.4%,80.7%,69.1%,84.7%,79.3%,-30.7% (active),–
COC(=O)[C@@H](NC(=O)c1cn(CCC2CCCCC2)c2ccccc12)C(C)(C)C,76.4%,58.6%,61.8%,79.3%,63.4%,63.7%,64.8%,73.5%,96.4%,–
CCCCCCCC(=O)OCC(=O)[C@]1(O)Cc2c(O)c3c(c(O)c2[C@@H](OC2CC(N)C(O)C(C)O2)C1)C(=O)c1c(OC)cccc1C3=O (some centres undefined),-76.2% (active),-65.9% (active),-63.1% (active),-92.9% (active),-73.5% (active),-63.2% (active),-97.6% (active),-82.9% (active),-85.7% (active),–
COc1ccc(C(=O)c2cc(OC)c(OC)c(OC)c2)cc1OC(C)=O,31%,102%,25.2%,7.92% (active),50.9%,10.3%,22.4%,26.5%,16.3%,–
CCN(CC)c1ccc2c(c1)OC(N)=C(C#N)C2c1cc(OC)c2c(c1)OCO2 (centres undefined),17.8%,29%,42%,3.22% (active),38.2%,-41.7% (active),19.8%,15.5%,-42.8% (active),–
O=C(N/N=C\c1ccc(N(CCCl)CCCl)cc1Cl)c1cccnc1,70.5%,-48.5% (active),72.2%,7.56% (active),74.3%,116%,60.4%,66.9%,83%,–
COc1cccc(C=NC(Cc2cnc[nH]2)C(=O)O)c1O (centres undefined),107%,94.8%,87.6%,107%,56%,59.3%,91.5%,97.2%,122%,–
CC(CO)NC1CCCCC1 (centres undefined),103%,–,102%,108%,78%,103%,102%,100%,113%,102%
CC1=C(CN)C2=C(C)C3(CC3)[C@@](C)(O)C(=O)C2=C1,68.2%,91.8%,88.2%,66.1%,115%,87.9%,93.5%,99%,85.1%,–
COc1cccc2c1c(C(=O)c1ccco1)cn2Cc1ccc(F)cc1,111%,–,125%,113%,63.4%,76.2%,112%,110%,123%,115%
COC(=O)[C@@H](C)C[C@H](Cc1ccccc1)NC(=O)c1csc([C@@H](C[C@H](C(C)C)N(C)C(=O)[C@@H](NC(=O)[C@H]2CCCCN2C)C2CC2)OC(C)=O)n1,22%,–,15.7%,14.1%,31.3%,-45.5% (active),13%,21.8%,-69.9% (active),52.2%
CC[C@H](C)[C@H](NC(=O)N[C@@H](C)c1ccccc1)C(=O)N(C)[C@H](C[C@@H](OC(C)=O)c1nc(C(=O)N[C@@H](Cc2ccccc2)C[C@H](C)C(=O)OC)cs1)C(C)C,27%,30.7%,22.7%,3.57% (active),73.1%,-39.1% (active),31.3%,10.9%,-46.8% (active),–
Clc1ccc2nnnn2n1,54.4%,66.6%,55.7%,20.7%,-3.54% (active),13.2%,77.3%,23%,-77.3% (active),–
COP(=S)(N1CC1)N1CC1,101%,98.6%,94.1%,107%,98.6%,103%,133%,105%,106%,–
Nc1ncnc2n[nH]nc12,72.7%,72.3%,40%,95.1%,77.3%,34%,73.4%,56.2%,70.5%,–
CC(=O)OC[C@]1(C)C=C2C(=O)[C@](C)(O)C3(CC3)C(C)=C2[C@H]1OC(=O)N(C)CCN(C)C(=O)OC(C)(C)C,-17.8% (active),24.7%,-19.9% (active),0.38% (active),-13.4% (active),-47% (active),–,0.73% (active),-66.8% (active),–
O=C(O)C(O)C(O)C1[O][Sb]([c]2ccc([N+](=O)[O-])cc2)[O]C1CO (centres undefined),101%,93.4%,110%,100%,102%,94.6%,94.4%,104%,115%,–
Cc1ccc2c(C(C[N+](=O)[O-])c3cccs3)c(-c3ccccc3)[nH]c2c1 (centres undefined),–,46.4%,26.2%,11.3%,25.5%,-3.71% (active),28.8%,38.6%,6.75% (active),54.7%
COC(=O)[C@]12CCC(C)(C)C[C@H]1[C@H]1C(=O)C[C@@H]3[C@@]4(C)C[C@@]5(CC(C)(C)[C@@H]4CC[C@@]3(C)[C@]1(C)CC2)OO[C@@](C)(C(F)(F)F)O5,89%,–,100%,101%,98.8%,76.7%,98%,97.8%,134%,109%
O=C1C2CC=CCC2C(=O)N1SC(Cl)(Cl)Cl (centres undefined),96.7%,–,95.9%,103%,64.7%,-57.1% (active),108%,97.7%,87.5%,125%
COc1cc2ncnc(Nc3ccc(F)c(Cl)c3)c2cc1OCC(=O)N1CCN(C)CC1,98.1%,–,96.9%,104%,75.1%,39.2%,76.9%,70.9%,104%,26.6%
CN1C(=O)C(=Cc2cn(CCCCCCn3c4ccccc4c(=O)c4ccccc43)c3ccccc23)C(=O)N(C)C1=O,79.9%,–,89.1%,85.1%,97.5%,94.9%,103%,97.4%,102%,99.4%
CN1CCCCC1C(C)(O)c1ccccc1 (centres undefined),106%,–,92.9%,107%,98.6%,89.9%,92%,95.1%,114%,101%
